Results filed as inconclusive are left out. Values without a mark were called inactive. The source made the active and inactive calls. Calls follow the shape of the dose curve; as a rule, active = well fitted inhibition curve with a large enough effect; inconclusive = small, poorly fitted or top-dose-only effect, or effect the other way; inactive = flat fitted curve, though single readings scatter.
target: D(1A) dopamine receptor (Homo sapiens) (UniProt P21728); assay: HTS Assay for Allosteric Agonists of the Human D1 Dopamine Receptor: Primary Screen for Antagonists (AID 488983); conditions: D1 receptor cell assay, antagonist mode, qHTS titration; series mostly up to 41.8 µM; activity change, negative = inhibition: at the top concentration; also: nearly all actives have a fitted effect of over 65% in size
Sequence (P21728 whole entry, looked up): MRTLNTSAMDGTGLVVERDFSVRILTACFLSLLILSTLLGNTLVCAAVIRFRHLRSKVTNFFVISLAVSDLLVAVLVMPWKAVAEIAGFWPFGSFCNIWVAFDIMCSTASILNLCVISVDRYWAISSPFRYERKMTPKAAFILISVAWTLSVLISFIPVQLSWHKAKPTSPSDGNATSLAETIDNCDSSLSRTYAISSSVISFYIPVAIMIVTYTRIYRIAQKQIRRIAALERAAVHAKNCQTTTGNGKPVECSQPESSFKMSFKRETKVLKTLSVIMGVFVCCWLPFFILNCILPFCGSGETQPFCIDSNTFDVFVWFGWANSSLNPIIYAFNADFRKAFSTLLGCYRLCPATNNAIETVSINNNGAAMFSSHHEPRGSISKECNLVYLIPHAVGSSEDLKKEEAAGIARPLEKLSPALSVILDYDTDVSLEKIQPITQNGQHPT
Source text: Dopamine receptors (DARs) are involved in the etiology and/or therapy of a number of neuropsychiatric and endocrine disorders. For instance, all receptor-based antiparkinsonian drugs work via stimulating the […] DAR subtype whereas all FDA-approved antipsychotic agents are antagonists of this receptor. […] There are three different types of allosteric modulators that we are seeking, two of which will stimulate or augment receptor signaling, allosteric agonists and potentiators, while the third, allosteric antagonists, will attenuate receptor signaling. The present primary screening assay measures compound agonism by tracking calcium flux in a […], inducible Hek293 Trex D1 cell line.
Freshly passaged cells are plated in 1536 well black, clear bottom plates at a density of 4000 cells/well in 3 ul of complete media containing 1x tetracycline inducer. After an overnight incubation at 30 C in 5% CO2, cells are loaded with 2 ul of the no wash Calcium Assay Kit (ABD Bioquest) and incubated at room temperature for 30 to 90 minutes. A 10 cycle (1 second/cycle) baseline measurement is taken and then the FDSS online 1536 pintool delivers 23 nl of compound library (as well as dopamine controls) to the plate. The plate is measured for kinetically at 1 cycle/sec for 180 seconds and is considered to be the agonist portion of the assay (eg, compounds which activate a positive calcium response during this portion are flagged as potential agonists). Following the 180 second read, 1 ul of an EC80 of dopamine is delivered by an onboard pipette head. Measurements are taken kinetically for an additional 180 seconds.
% is scaled to controls: 0 for no effect and ±100 for the full control effect; potency is read from the fitted curve at half-maximal effect.

Structure (SMILES) | activity change, negative = inhibition [%] | Potency
Cc1nccc2c1[nH]c1ccccc12 | -7.34 | –
CC(Cc1ccc(O)cc1)NCC(O)c1cc(O)cc(O)c1 (stereo not given) | -6.71 | –
NC(CCP(=O)(O)O)C(=O)O (stereo not given) | 6.53 | –
CC1=NN=C(c2ccc(N)cc2)c2cc3c(cc2C1)OCO3 | -3.27 | –
CNCCc1c[nH]c2ccc(O)cc12 | -14.4 | –
NCCc1c[nH]c2ccc(O)cc12 | 2.13 | –
C[N+]1(C)C2CCC1CC(OC(=O)C(CO)c1ccccc1)C2 (stereo not given) | – | inactive
COc1ccc2c(c[n+](C)c3c4cc5c(cc4ccc23)OCO5)c1OC | 7.58 | –
C[C@@H]1O[C@H](C[N+](C)(C)C)C[C@H]1O | -15.3 | –
NC(=O)CN1CC(O)CC1=O (stereo not given) | -6.76 | –
NCCc1c[nH]c2ccccc12 | -2.15 | –
NC(CP(=O)(O)O)C(=O)O (stereo not given) | -9.12 | –
O=C(O)CC[N+](=O)[O-] | 9.81 | –
CC[C@@]1(O)C(=O)OCc2c1cc1n(c2=O)Cc2cc3ccccc3nc2-1 | -0.882 | –
C[C@@H](N)Cc1cnc[nH]1 | 2.83 | –
CC[C@@H](C(N)=O)N1CCCC1=O | 9.74 | –
C[C@]12N[C@H](Cc3ccccc31)c1ccccc12 | -3.32 | –
NCc1cc(=O)[nH]o1 | -0.144 | –
CC(=O)NCCc1c[nH]c2ccccc12 | -1.54 | –
C=CCN1CC[C@]23CCCCC2[C@H]1Cc1ccc(O)cc13 (stereo not given in full) | -12.2 | –

Structure (SMILES) | activity change, negative = inhibition [%] | Potency
C[C@]12CCC3C(CC[C@H]4C[C@H](O)CC[C@]34C)C1CC[C@@H]2C(=O)CO (stereo not given in full) | 3.99 | –
NC1CCc2cc(O)c(O)cc2C1 (stereo not given) | – | 89.1 nM (active)
NC(N)=NOCCC(N)C(=O)O (stereo not given) | -4.23 | –
O=C(O)Cc1cnc[nH]1 | 9.35 | –
C#CCOC(=O)C1=CCCN(C)C1 | 11.3 | –
NC(=NCCC[C@H](N)C(=O)O)N[N+](=O)[O-] | 3.36 | –
O=C(Cc1ccc(Cl)c(Cl)c1)N1CCCCC1CN1CCCC1 (stereo not given) | 11.1 | –
S=C(NC1CCCCC1)N1CCC(c2cnc[nH]2)CC1 | 10.1 | –
O=C(O)[C@@H]1CCN1 | 6.74 | –
CCCN(CCC)[C@@H]1CCc2ccc(O)cc2C1 | – | 10000 nM (active)
O=C(N[C@H]1CN2CCC1CC2)c1ccc(Cl)cc1 | -11 | –
CC(C)NC(C)Cc1ccc(I)cc1 (stereo not given) | -5.95 | –
Clc1cnc(Oc2ccc(Oc3ncc(Cl)cc3Cl)cc2)c(Cl)c1 | 11.3 | –
COC(=O)[C@@H](N)CCCN=C(N)N[N+](=O)[O-] | 7.89 | –
CNCCc1ccc(O)c(O)c1 | – | 251 nM (active)
Oc1ccc2c3c1O[C@H]1c4[nH]c5c(c4C[C@@]4(O)[C@@H](C2)N(CC2CC2)CC[C@]314)C[C@@]1(O)[C@H]2Cc3ccc(O)c4c3[C@@]1(CCN2CC1CC1)[C@H]5O4 | 14.3 | –
c1ccc(C2(c3ccccc3)CC2C2=NCCN2)cc1 (stereo not given) | -7.73 | –
Cn1cnc(CCN)c1 | 11.4 | –
CS(=N)(=O)CC[C@H](N)C(=O)O (stereo not given in full) | -6.71 | –
CCCCc1ccc(C(=O)O)nc1 | 13.7 | –

Source: PubChem BioAssay (NCATS)
